# From PubChem BioAssay (NCI)
# The panel holds about 79,000 compounds, 15% with a hit somewhere; the sample as a whole holds those more often. A number with no mark means an inactive call. Activity calls are given as the source filed them. Rule as the data show it: active = growth inhibition above about 70%; inactive = the rest.
# Tests used:
# [1] = NCI Yeast Anticancer Drug Screen. Data for the rad50 strain (AID 155);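 also: 0% = growth of vehicle-only cultures of the same strain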; conditions: S. cerevisiae rad50 strain growth inhibition, hits give high values
# Outline: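 Inhibition values express reduced yeast growth in compound-treated cultures relative to vehicle-treated controls.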
# [2] = NCI Yeast Anticancer Drug Screen. Data for the mec2-1 strain (AID 157); conditions: S. cerevisiae mec2-1 strain, hits give high values
# Outline: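 Compounds were applied to mec2-1 yeast cells. Their growth was then compared with that of vehicle-treated cultures to give growth inhibition.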
# [3] = NCI Yeast Anticancer Drug Screen. Data for the sgs1 mgt1 strain (AID 161);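 also: 0% = growth of cultures given vehicle only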; conditions: S. cerevisiae sgs1 mgt1 strain, hits give high values
# Outline: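 Compounds are added to genetically altered yeast, and growth is compared with cultures given vehicle alone to give percent inhibition.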
# [4] = NCI Yeast Anticancer Drug Screen. Data for the cln2 rad14 strain (AID 165);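 also: 0% = growth equal to vehicle treated cultures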; conditions: S. cerevisiae cln2 rad14 strain, hits give high values
# Outline: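 Strain: cln2 rad14 yeast, altered in cell cycle control and DNA damage repair. Read-out: growth inhibition vs vehicle.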
# [5] = NCI Yeast Anticancer Drug Screen. Data for the bub3 strain (AID 167); conditions: S. cerevisiae bub3 mutant strain, hits give high values
# Outline: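 Steps: expose the mutant yeast strain to compound; grow alongside vehicle-treated cultures; measure growth; express inhibition against the vehicle cultures.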
# [6] = NCI Yeast Anticancer Drug Screen. Data for the mlh1 rad18 strain (AID 175); conditions: S. cerevisiae mlh1 rad18 strain growth inhibition, hits give high values
# Outline: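 A repair-deficient yeast strain is exposed to test compound, and growth is scored relative to vehicle-treated controls.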
# [7] = at 5.0 µM (retest, dose inferred, filed as 0.5)
# [8] = at 50.0 µM (retest, dose inferred, filed as 5.0)
Compound,"growth inhibition [1, 7]","growth inhibition [1, 8]",growth inhibition ([1]; at 50.0 µM),"growth inhibition [2, 7]","growth inhibition [2, 8]",growth inhibition ([2]; at 50.0 µM),"growth inhibition [3, 7]","growth inhibition [3, 8]",growth inhibition ([3]; at 50.0 µM),"growth inhibition [4, 7]","growth inhibition [4, 8]",growth inhibition ([4]; at 50.0 µM),"growth inhibition [5, 7]","growth inhibition [5, 8]",growth inhibition ([5]; at 50.0 µM),"growth inhibition [6, 7]","growth inhibition [6, 8]",growth inhibition ([6]; at 50.0 µM)
COc1ccc2c(c1)OC(c1ccccc1O)CC2=O (configuration not stated),0%,-17%,55.9%,-44%,-30%,24.1%,-10%,11%,72.1% (active),-14%,12%,20.7%,-2%,-9%,55.5%,-70%,-34%,36.5%
O=C(O)C1C(Br)(c2ccccc2)C1(Br)c1ccccc1 (configuration not stated),47%,90% (active),90.7% (active),-1%,30%,17.7%,9%,70% (active),69%,25%,93% (active),83.8% (active),-3%,10%,7.05%,-8%,55%,59.9%
CC(C)(C)N=C=NC(c1ccccc1)(c1ccccc1)c1ccccc1,-3%,-21%,-1.9%,-9%,-7%,-6.1%,-6%,-24%,2.45%,-1%,-18%,42.5%,-6%,-22%,4.5%,11%,1%,-3.25%
Clc1cc[c]([Sn]([Cl])([O][Sn]([Cl])([c]2ccc(Cl)cc2)[c]2ccc(Cl)cc2)[c]2ccc(Cl)cc2)cc1,89% (active),97% (active),86.5% (active),95% (active),98% (active),88.5% (active),96% (active),97% (active),87.6% (active),42%,98% (active),81.5% (active),97% (active),98% (active),87% (active),90% (active),95% (active),92.7% (active)
NCCC(N)P(=O)(O)O (configuration not stated),-166%,-150%,20.6%,-46%,-48%,16.2%,-61%,-60%,-3.9%,-61%,-51%,16.6%,-74%,-71%,13%,-141%,-111%,0.45%
NNC(=O)N/N=C(/CC1(O)C(=O)Nc2ccc(Br)cc21)c1ccccc1 (configuration not stated),-1%,83% (active),88.3% (active),1%,66%,83.8% (active),-2%,86% (active),89.6% (active),-5%,48%,10.2%,8%,91% (active),81.3% (active),0%,71% (active),93.7% (active)
Cn1c2ccccc2c2cc3cnccc3cc21,-98%,95% (active),98.5% (active),-50%,73% (active),96.4% (active),-57%,82% (active),92.6% (active),-55%,88% (active),96.3% (active),-68%,89% (active),90.8% (active),-164%,93% (active),98.7% (active)
O=C1c2ccccc2Cc2cc(O)ccc21,29%,94% (active),47.5%,13%,92% (active),48.4%,8%,91% (active),45%,4%,88% (active),82.5% (active),2%,89% (active),88.6% (active),10%,92% (active),91.3% (active)
O=S(=O)(OCC#CCOS(=O)(=O)c1ccc(Cl)c(Cl)c1)c1ccc(Cl)c(Cl)c1,-1%,32%,28.8%,-1%,41%,44%,-6%,63%,54.7%,1%,8%,75.2% (active),-4%,32%,35.3%,7%,37%,48.2%
CN1CCN(CC(=O)c2c(-c3ccccc3)[nH]c3ccccc23)CC1,68%,4%,33.2%,56%,1%,15.8%,66%,7%,9.45%,50%,21%,33.1%,58%,4%,-9.9%,80% (active),1%,8.15%
O=C(/C=C/C(=O)N1CCCC1)N1CCCC1,6%,10%,1.15%,3%,1%,0.65%,4%,3%,14.8%,-4%,-11%,-1.35%,2%,6%,2.55%,-2%,-2%,37.4%
Cc1nc2c(Cl)cccc2c2ccccc12,14%,94% (active),94.2% (active),4%,93% (active),85.7% (active),5%,95% (active),87.5% (active),-10%,95% (active),88% (active),-1%,95% (active),93.4% (active),18%,98% (active),94.5% (active)
COc1cc(/C=N/NC(=S)Nc2ccccc2)ccc1O,-20%,13%,20.8%,-10%,34%,27.4%,-7%,82% (active),66.7%,-31%,9%,-23.4%,-11%,60%,77.7% (active),-16%,49%,30.1%
[CH3][Sn]1([CH3])[O]C(=O)CCN=Cc2c(ccc3ccccc23)[O][Sn]([CH3])([CH3])[O]C(=O)CCN=Cc2c(ccc3ccccc23)[O]1,57%,98% (active),90.6% (active),61%,99% (active),92.8% (active),82% (active),99% (active),93% (active),24%,99% (active),91.7% (active),84% (active),98% (active),92.3% (active),93% (active),99% (active),89.8% (active)
COc1cc(C)cc2c(-c3c(O)cc(O)c4c3C[C@H](C)N[C@H]4C)cc(-c3cc(-c4c(O)cc(O)c5c4C[C@H](C)N[C@H]5C)c4cc(C)cc(OC)c4c3O)c(O)c12,-6%,27%,-28.4%,-10%,-12%,-27.8%,-14%,-7%,18.7%,0%,1%,87% (active),0%,-23%,-48.5%,-18%,27%,2.7%
COc1cc(/C=C2\CC(C)C/C(=C\c3ccc(O)c(OC)c3)C2=O)ccc1O (configuration not stated),84% (active),83% (active),74.5% (active),91% (active),89% (active),83.6% (active),92% (active),90% (active),77.7% (active),70% (active),89% (active),81.6% (active),91% (active),89% (active),80.8% (active),84% (active),90% (active),66.5%
CC1CCCCN(CCN(Cc2ccccc2)c2ccccc2)C1 (configuration not stated),-1%,32%,58.1%,2%,29%,45.9%,10%,75% (active),73.8% (active),4%,37%,80.8% (active),5%,52%,58%,8%,42%,54.1%
CCOC(=O)C(C=O)(C=O)c1ccccc1,6%,42%,71.5% (active),4%,19%,8.5%,7%,18%,61%,4%,24%,43.2%,-3%,14%,-36.4%,-1%,32%,44.5%
CCCCc1ccc2nc(C)cc(N=[N+]=[N-])c2c1,2%,98% (active),89.7% (active),-14%,90% (active),99% (active),-6%,96% (active),94.8% (active),-14%,48%,94.7% (active),-9%,92% (active),97.2% (active),-2%,98% (active),96.3% (active)
